Measurements from PubChem BioAssay (Tox21).
Values joined by “and” are separate entries in the source; they are usually repeats but may differ in a detail not shown here. Identical values can stand only once. Records with an inconclusive call do not appear. Active and inactive are the calls of the source. Unless noted, the call rests on the fitted dose curve; in most records, active means well fitted curve in the direction sought with a large enough effect in the repeat runs; inconclusive means weak or mixed curves; inactive means no such curve, though single readings can be large; an effect the other way counts as inactive or inconclusive.

Key:
[1] = qHTS assay for small molecules that induce genotoxicity in human embryonic kidney cells expressing luciferase-tagged ATAD5 (AID 651632); further: nearly all actives have a fitted effect of over 15% in size; further: potency means the concentration at half of the fitted maximal effect
Method in brief: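 Luminescence read-out: after 16 hr compound exposure at 37C, ATAD5-luciferase HEK293T cells received Amplite, 30 min RT, then CCD imaging. A rise in signal marks genotoxic stress.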

[2] = qHTS assay for small molecule agonists of the p53 signaling pathway - cell viability (AID 651633; calls by dose curve; further: nearly all actives have a fitted effect of over 30% in size; further: potency means the concentration at half of the fitted maximal effect)
Method in brief: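 Viability counter-read: CellTiter-Glo luminescence (30 min, room temperature) in the same p53RE-bla plates. These plates had been exposed to compounds for 16 h at 37 C.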

[3] = qHTS assay for small molecules that induce genotoxicity in human embryonic kidney cells expressing luciferase-tagged ATAD5 - cell viability (AID 651634; calls by dose curve; further: nearly all actives have a fitted effect of over 25% in size)
Method in brief: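 HEK293T ATAD5-luc cells, 2,000/well; compound 15.5 hr, 37C/5% CO2; CellTiter-Fluor 30 min, 37C; fluorescence read.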

[4] = qHTS assay for small molecule disruptors of the mitochondrial membrane potential - cell viability (AID 720634; calls by dose curve; further: nearly all actives have a fitted effect of over 20% in size; further: potency means the concentration at half of the fitted maximal effect)
Method in brief: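 Luminescence from CellTiter-Glo (ATP content) gave viability in HepG2 cells, read in the same wells as the MMP dye assay after 1 hr compound exposure at 37 C.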

[5] = qHTS assay for small molecule disruptors of the mitochondrial membrane potential (AID 720635); further: potency means the concentration at half of the fitted maximal effect
Method in brief: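 Mitochondrial membrane potential tracked with Mito-MPS dye, red aggregates (ex 540/em 590 nm) against green monomers (ex 490/em 535 nm). Compound treatment 1 hr at 37C, dye 30 min in HepG2.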

[6] = qHTS assay to test for compound auto fluorescence at 590 nm (red) in HepG2 cells (AID 720674)
Method in brief: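 We screened compounds on adherent HepG2 cells, incubating them for an hour at 37 C in 5% CO2 before reading emission at 590 nm under 540 nm excitation; values reflect equivalence to Rose Bengal sodium fluorescence.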

[7] = qHTS assay to test for compound auto fluorescence at 535 nm (green) in HepG2 cells (AID 720675)
[8] = qHTS assay to test for compound auto fluorescence at 460 nm (blue) in HEK293 cells (AID 720678)
Method in brief: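 Intrinsic compound fluorescence is recorded in live HEK293 cultures after overnight incubation at 37C, 5% CO2, using excitation 405 nm and emission 460 nm. Values are referenced to triamterene.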

[9] = qHTS assay to test for compound auto fluorescence at 590 nm (red) in HEK293 cells (AID 720679)
Method in brief: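 Red autofluorescence, HEK293 cells: 2,000 cells/well; attach 4-5 hr 37C; add 23 nL cpd or DMSO; incubate o/n 37C 5% CO2; read Ex540/Em590; Rose Bengal sodium reference.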

[10] = qHTS assay for small molecule agonists of the p53 signaling pathway (AID 651631; calls by dose curve; further: nearly all actives have a fitted effect of over 15% in size; further: potency means the concentration at half of the fitted maximal effect)
Method in brief: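 HCT-116 cells carrying a stable p53 response element–beta-lactamase reporter were plated, rested 5 h at 37 °C, then exposed to compound in DMSO for 16 h at 37 °C; reporter activity was read as FRET substrate fluorescence after 2 h at room temperature.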

Measured: Potency

C[C@]12C=CC(=O)C=C1CC[C@H]1[C@@H]3C[C@@H](O)[C@](O)(C(=O)CO)[C@@]3(C)C[C@H](O)[C@@]12F
not listed: [10]
inactive: all other assays above

Cc1ccc(S(=O)(=O)NCl)cc1
not listed: [3] | [10]
inactive: all other assays above

C=CCCCCCCCCCC
not listed: [10]
inactive: all other assays above

C=CC(C)(O)CCC=C(C)C (centres undefined)
not listed: [3] | [10]
inactive: all other assays above

Cc1ccc(N)c([N+](=O)[O-])c1
active: [5] 54.5 µM
not listed: [10]
inactive: all other assays above

CCC/C=C/C=O
not listed: [5] | [10]
inactive: all other assays above

CC1(C)OC(=O)NC1=O
not listed: [10]
inactive: all other assays above

C[N+](C)(C)CCO
not listed: [3] | [10]
inactive: all other assays above

CNC[C@H](O)c1ccc(O)c(O)c1
not listed: [3] | [10]
inactive: all other assays above

CC(C)(Oc1ccc(Cl)cc1)C(=O)O
not listed: [3] | [10]
inactive: all other assays above

CN(C)C
not listed: [3] | [10]
inactive: all other assays above

C=CCOC(=O)C(=C)C
not listed: [10]
inactive: all other assays above

CC[C@]12CCCN3CCc4c(n(c5ccccc45)[C@@](O)(C(=O)OC)C1)[C@@H]32
not listed: [5] | [10]
inactive: all other assays above

CC1(C)C(C=C(Cl)Cl)C1C(=O)OCc1cccc(Oc2ccccc2)c1 (centres undefined)
active: [5] 30.6 µM
not listed: [10]
inactive: all other assays above

CCCCCCCCCCCCO
not listed: [10]
inactive: all other assays above

Cc1cccc(Nc2ccccc2C(=O)O)c1C
not listed: [5] | [10]
inactive: all other assays above

C1CN(SSN2CCOCC2)CCO1
active: [5] 61.1 µM
not listed: [3] | [10]
inactive: all other assays above

Nc1cc(Cl)c(N)c(Cl)c1
not listed: [5] | [10]
inactive: all other assays above

CCc1cccc2c3c([nH]c12)C(CC)(CC(=O)O)OCC3 (centres undefined)
not listed: [5] | [10]
inactive: all other assays above

FC(F)(F)C(Cl)Br (centres undefined)
not listed: [10]
inactive: all other assays above

CC/C(=C(/CC)c1ccc(O)cc1)c1ccc(O)cc1
active: [10] 9.44 µM and 13.6 µM and 15.4 µM | [2] 60.6 µM | [5] 7.5 µM and 6.06 µM and 10.9 µM
not listed: [1]
inactive: all other assays above

Cc1ccc(C(C)(C)C)c(O)c1
active: [5] 26.4 µM and 17.2 µM
not listed: [10]
inactive: all other assays above

CC(C)[N+](C)(CCOC(=O)C1c2ccccc2Oc2ccccc21)C(C)C
not listed: [10]
inactive: all other assays above

CCCN1C=CN(C)C1
not listed: [10]
inactive: all other assays above

O=C(CCCN1CCC(O)(c2ccc(Cl)cc2)CC1)c1ccc(F)cc1
not listed: [1] | [3] | [5]
inactive: all other assays above

CCCCCCCCCCC(CO)CCCCCCCC (centres undefined)
not listed: [3] | [10]
inactive: all other assays above

Nc1ccc(O)c(N)c1
active: [5] 10.8 µM and 4.86 µM
not listed: [3] | [10]
inactive: all other assays above

Oc1ccc(C(c2ccc(O)cc2)C(Cl)(Cl)Cl)cc1
active: [2] 68.3 µM | [5] 6.09 µM and 6.86 µM
not listed: [3] | [10]
inactive: all other assays above

Clc1ccc(Sc2cc(Cl)c(Cl)cc2Cl)cc1
active: [5] 1.68 µM and 864 nM
not listed: [10]
inactive: all other assays above

Cc1ccc2c(c1)C(=O)OC2=O
not listed: [3] | [10]
inactive: all other assays above

O=C(O)CCCCCCCCCCCC(=O)O
not listed: [10]
inactive: all other assays above

CC(=O)OC(C)C
not listed: [2] | [10]
inactive: all other assays above

CC(=O)Oc1c(C)c(C)c2c(c1C)CC[C@@](C)(CCC[C@H](C)CCC[C@H](C)CCCC(C)C)O2
inactive: [4] | [5] | [6] | [7] | [8] | [9]

CCC(=O)O[C@H]1[C@H](O[C@@H]2[C@@H](C)[C@H](O[C@H]3C[C@@](C)(OC)[C@@H](O)[C@H](C)O3)[C@@H](C)C(=O)O[C@H](CC)[C@@](C)(O)[C@H](O)[C@@H](C)C(=O)[C@H](C)C[C@@]2(C)O)O[C@H](C)C[C@@H]1N(C)C
active: [2] 13.3 µM
not listed: [3] | [5] | [10]
inactive: all other assays above

C=C[C@H]1CN2CC[C@H]1C[C@H]2[C@H](O)c1ccnc2ccc(OC)cc12
not listed: [2] | [10]
inactive: all other assays above

CN1CCOCC1
not listed: [1] | [10]
inactive: all other assays above

Nc1cc([N+](=O)[O-])ccc1C(=O)O
active: [5] 38.6 µM
not listed: [2] | [10]
inactive: all other assays above

CCCCCC=O
not listed: [2] | [5] | [10]
inactive: all other assays above

OC[C@H]1O[C@@H]2O[C@H]3[C@H](O)[C@@H](O)[C@@H](O[C@H]4[C@H](O)[C@@H](O)[C@@H](O[C@H]5[C@H](O)[C@@H](O)[C@@H](O[C@H]6[C@H](O)[C@@H](O)[C@@H](O[C@H]7[C@H](O)[C@@H](O)[C@@H](O[C@H]1[C@H](O)[C@H]2O)O[C@@H]7CO)O[C@@H]6CO)O[C@@H]5CO)O[C@@H]4CO)O[C@@H]3CO
not listed: [2] | [3] | [10]
inactive: all other assays above

C1COCCN1
not listed: [2] | [10]
inactive: all other assays above

CC(=O)[C@H]1CC[C@H]2[C@@H]3CC=C4C[C@@H](O)CC[C@]4(C)[C@H]3CC[C@]12C
not listed: [2] | [5] | [10]
inactive: all other assays above

CN(Cc1cnc2nc(N)nc(N)c2n1)c1ccc(C(=O)N[C@@H](CCC(=O)O)C(=O)O)cc1
inactive: [1] | [4] | [6] | [7] | [9]

CC(=O)O[C@]1(C(C)=O)CC[C@H]2[C@@H]3C=C(C)C4=CC(=O)CC[C@]4(C)[C@H]3CC[C@@]21C
not listed: [2] | [5] | [10]
inactive: all other assays above

C=CC(=O)OCCCC
not listed: [2] | [10]
inactive: all other assays above

Nc1ccc(N)c(Cl)c1
active: [5] 3.85 µM and 27.3 µM
not listed: [2] | [3] | [10]
inactive: all other assays above

CN(C)/N=N/c1nc[nH]c1C(N)=O
not listed: [2] | [3] | [10]
inactive: all other assays above

COc1ccc(-c2coc3cc(O)cc(O)c3c2=O)cc1
active: [1] 1.38 µM and 3.86 µM | [4] 4.9 µM and 13.7 µM | [5] 3.09 µM and 6.86 µM
not listed: [2] | [10]
inactive: all other assays above

COc1ccc2nc(N)sc2c1
not listed: [2] | [3] | [10]
inactive: all other assays above

CCOC(=O)C(C)Oc1ccc(Oc2cnc3cc(Cl)ccc3n2)cc1 (centres undefined)
not listed: [2] | [5] | [10]
inactive: all other assays above

CCCCCCCC/C=C\CCCCCCCC(=O)O
not listed: [2] | [3] | [10]
inactive: all other assays above

[O-]/[N+](=N\O)c1ccccc1
not listed: [2] | [10]
inactive: all other assays above

CCCCCCC(C)O (centres undefined)
not listed: [2] | [10]
inactive: all other assays above
